From PubChem
Beta2AR agonist: agonists of human beta-2 adrenergic receptor inducing internalization; response, % (test concentration not listed); P07550; Am2.2-beta2AR cells, FAP receptor internalization, flow cytometry; actives 0.43% (n = 340,000);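 active = response above a set limit, near 3 SD of response in nonfluorescent compounds, cut at about 42% in these data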
Target sequence (P07550 whole entry, looked up): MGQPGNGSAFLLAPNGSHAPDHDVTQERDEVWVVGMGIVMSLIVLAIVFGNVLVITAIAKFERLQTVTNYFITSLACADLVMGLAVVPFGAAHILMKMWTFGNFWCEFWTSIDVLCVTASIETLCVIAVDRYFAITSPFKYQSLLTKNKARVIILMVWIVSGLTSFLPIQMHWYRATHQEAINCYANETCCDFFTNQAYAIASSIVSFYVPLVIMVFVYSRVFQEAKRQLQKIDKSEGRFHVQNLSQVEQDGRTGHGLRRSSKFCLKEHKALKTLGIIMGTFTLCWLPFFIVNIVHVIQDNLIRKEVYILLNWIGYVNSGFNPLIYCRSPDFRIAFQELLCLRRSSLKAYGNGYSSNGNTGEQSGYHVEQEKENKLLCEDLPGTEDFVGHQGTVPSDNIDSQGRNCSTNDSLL
MEKK3 PB1 HTS: MEKK3-MEK5 PB1 interaction, increase or decrease; binding response (% of control), % at 10 µM; bead-based flow cytometry, Alexa488-MEK5 binding to MEKK3; actives lie on both sides; 0 = blocked by unlabeled MEK5, 100 = vehicle; actives 1.4% (n = 290,000);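 active = binding response more than 3 SD above or below the average of its plate-row segment, actives on both sides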;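 note: Alexa488 bead fluorescence after subtracting the streptavidin-only scavenger bead signal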
MEKK2wt PB1 HTS: raises or lowers MEK5 binding to wildtype human MEKK2 PB1 domain. Q9Y2U5. actives 1.1% (n = 290,000). bead flow cytometry, Alexa488-MEK5 binding to MEKK2 WT; actives lie on both sides. AID 1531. binding response (% of control), % at 10 µM; in the data active = binding response below about 67% or above about 130%
MEKK2 mut-MEK5: signal of MEK5 binding to mutant human MEKK2 PB1 domain | bead flow cytometry, Alexa488-MEK5 binding to MEKK2 mutant | percent response, % at 10 µM | actives 0.35% (n = 290,000) | AID 1530; in the data active = percent response above about 24%, passing the limit was not always enough
GRK2 aptamer HTS: blocks RNA aptamer binding to human GRK2; actives 0.59% (n = 330,000); AID 488847; P25098; inhibition of aptamer binding, % at 10 µM; bead flow cytometry, FAM-aptamer displacement from GRK2;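 active = inhibition of aptamer binding above 40%, roughly 3 SD of noise, on plates passing a quality check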;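 note: median bead fluorescence of bound FAM aptamer so fluorescent compounds give negative values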
MEKK2wt confirm: raises or lowers MEK5 binding to wildtype human MEKK2, retest. shares compounds with MEKK3 PB1 HTS. bead flow cytometry, Alexa488-MEK5 binding to MEKK2 WT; actives lie on both sides. binding response (% of control), % at 10 µM. actives 2.4% (n = 5,900); in the data active = binding response below about 16% or above about 210%; inactive = in between
MEKK2mut confirm: signal of MEK5 binding to mutant human MEKK2, retest; shares compounds with MEKK3 PB1 HTS; bead flow cytometry, Alexa488-MEK5 binding to MEKK2 mutant; percent response, % at 10 µM; actives 2% (n = 5,900); AID 1893; in the data active = percent response mostly above about 71%, no sharp cut-off; inactive = mostly below about 38%;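 note: higher means compound restores mutant binding toward wildtype level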
MEKK3-MEK5 inh: confirmation of inhibitors of MEK5 binding to human MEKK3; shares compounds with MEKK3 PB1 HTS; bead flow cytometry, Alexa488-MEK5 binding to MEKK3; hits give low values; binding response (% of control), % at 10 µM; actives 1.8% (n = 5,900); AID 1894;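 active = binding response below 72% of control, or above a set upper limit, though filed actives all read lower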;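 note: 100% = DMSO only wells and 0% = binding blocked by excess unlabeled MEK5; lower values mean stronger disruption of MEK5 binding to MEKK3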
Starred values were filed as active, the others as inactive; . = no result shown; [ ] = dose if it differs, or a comment. An excerpt weighted towards active compounds, which were near 2.9% of everything screened.

SMILES | Beta2AR agonist | MEKK3 PB1 HTS | MEKK2wt PB1 HTS | MEKK2 mut-MEK5 | GRK2 aptamer HTS | MEKK2wt confirm | MEKK2mut confirm | MEKK3-MEK5 inh
Cc1nc2ccc(NS(=O)(=O)c3cccc([N+](=O)[O-])c3)cc2s1 | -4 | . | . | . | 1 | . | . | .
Cc1cccc(Cc2c(C)nc3nc(SCC(=O)NCc4ccco4)nn3c2C)c1 | -3 | 126* | 122 | 7 | 11 | 102 | -1 | 101
COc1ccc(C(=O)CSc2nnc(NC(=O)C3CC(=O)N(c4ccccc4)C3)s2)cc1 (configuration not stated) | 1 | 136* | 105 | 1 | 0 | 104 | 9 | 104
O=C(NCCNC(=O)c1cc(OCC(F)(F)F)ccc1OCC(F)(F)F)Nc1cccc(C(F)(F)F)c1 | -4 | 103 | 142* | 11 | 1 | 111 | 4 | 103
Clc1ccc(CO/N=C2\CCCc3nonc32)cc1 | 4 | 145* | 109 | 1 | 0 | 101 | -6 | 105
CCN1CCN(C(=O)c2ccccc2N(Cc2ccccc2)S(=O)(=O)c2ccc(OC)cc2)CC1 | -4 | 102 | 101 | 0 | 0 | . | . | .
Cc1onc(-c2ccccc2Cl)c1C(=O)NCc1ccc2c(c1)cc(C)n2C | 1 | 59*[inhibitor] | 43*[inhibitor] | -8 | 0 | 93 | -3 | 99
CC(=O)Nc1nonc1NC(C)=O | -4 | 2.0*[inhibitor] | 3.0*[inhibitor] | -15 | 0 | 100 | 0 | 104
N#CC1c2ccccc2C=CN1C(=O)N(c1ccccc1)c1ccccc1 (configuration not stated) | 14 | . | . | . | . | . | . | .
Cc1ccc(C(=O)CC(C(=O)O)n2cnc([N+](=O)[O-])n2)cc1 (configuration not stated) | 3 | 49*[inhibitor] | 55 | -14 | 0 | 106 | 2 | 104
NS(=O)(=O)c1ccc(N=Nc2c(O)c(C(=O)O)cc3ccccc23)cc1 | 4 | 65*[inhibitor] | 69 | -39 | 1 | 96 | -4 | 98
CC(=O)c1ccc(Cc2ccc(C(C)=O)cc2)cc1 | -10 | 103 | 105 | 1 | 9 | . | . | .
COc1ccc2sc(N(CCCN(C)C)C(=O)c3ccc(S(=O)(=O)N4CCc5ccccc5C4)cc3)nc2c1 | 31 | . | . | . | 0 | . | . | .
CCOc1ccc(C(=O)NCC(=O)NC(C)CCc2ccccc2)cc1OCC (configuration not stated) | -3 | 101 | 103 | 1 | 0 | . | . | .
COc1ccc(C(=O)Nc2ccc3oc(-c4cccc(F)c4)nc3c2)cc1OC | 9 | . | . | . | 2 | . | . | .
Cc1cc(NC(=O)c2cc3cccc([N+](=O)[O-])c3[nH]2)ccc1F | 15 | 93 | 91 | -5 | 0 | . | . | .
Cc1ccn(-c2ccc(NC(=O)c3cccs3)cc2)n1 | -6 | 98 | 98 | -2 | 0 | . | . | .
O=C(c1cc(COc2c(F)cccc2F)on1)N1C[C@H]2CC[C@H]1C2 | -12 | 49*[inhibitor] | 68 | -24 | 1 | 18 | -26 | 39*
CCOC(=O)c1c(CSCc2ccccc2)oc2ccc(O)c(CN(C)C)c12 | 13 | 104 | 137* | 18 | 0 | 139 | 21 | 106
CC(=O)Nc1ccc(OCC(=O)N2CCC(Cc3ccccc3)CC2)cc1 | -2 | 101 | 99 | 8 | 0 | . | . | .
COc1ccc(CC(=O)Nc2cc(S(=O)(=O)N3CCCC3)ccc2Cl)c(OC)c1 | 5 | . | . | . | 0 | . | . | .
COc1ccc(-c2nsc3c(N4CCN(S(=O)(=O)c5ccccc5F)CC4)ncnc23)cc1 | 10 | 71*[inhibitor] | 80 | -14 | 2 | 101 | -5 | 100
O=S(=O)(c1ccc(Cl)cc1)N1CCc2ccccc21 | -176 | 102 | 66 | 46* | 2 | 104 | 3 | 103
O=C(Nc1ccc(S(=O)(=O)N2CCCCC2)cc1)C1CC(=O)N(c2ccccc2)C1 (configuration not stated) | -4 | 102 | 99 | -1 | 1 | . | . | .
CC1(C)CC(=O)C2=C(C1)OC1=C(C(=O)CC(C)(C)C1)C2c1ccc(O)c([N+](=O)[O-])c1 | 8 | 101 | 97 | -2 | 5 | . | . | .
SMILES | Beta2AR agonist | MEKK3 PB1 HTS | MEKK2wt PB1 HTS | MEKK2 mut-MEK5 | GRK2 aptamer HTS | MEKK2wt confirm | MEKK2mut confirm | MEKK3-MEK5 inh
Cc1ccc(NC(=O)CSc2nc3ccccc3c(=O)n2CCCN2CCCCC2)cc1C | 19 | 101 | 149* | 4 | 0 | 142 | 22 | 108
Cc1noc(C)c1CSc1ncnc2sc3c(c12)CCC(C)C3 (configuration not stated) | . | 95 | 96 | -2 | 1 | . | . | .
N#Cc1ccc(/C=N/NC(=O)c2ccccc2F)cc1 | 2 | 115 | 140* | 47 | 0 | 101 | -1 | 102
O=C(Nc1cccc(F)c1)Nc1cccc(Cl)c1 | -1 | 103 | 110 | 1 | . | . | . | .
CSc1nc(N)nc2c1ncn2Cc1ccccc1 | -8 | . | . | . | . | . | . | .
O=C(NC1(C(F)(F)F)N=C(c2ccccc2)NC1=O)c1ccccc1F (configuration not stated) | 1 | 134* | 106 | 0 | 2 | 109 | 12 | 105
COC(=O)C1N[C@@H]([C@@H](NC(=O)COc2ccccc2)C(=O)NC2CC2)SC1(C)C (some centres not stated) | -4 | 98 | 98 | -5 | 0 | . | . | .
